From publication PMC4552634, “A New Set of Chemical Starting Points with Plasmodium falciparum Transmission-Blocking Potential for Antimalarial Drug Discovery” (PLoS ONE, 2015)
Where two headings read alike, the source gives them in different places. In all, about 13,000 compounds went through this assay and about 3,200 (25%) showed an effect of 50% or more. The list shows a part of the results.

Test system: P. falciparum stage V gametocytes
Set-up: BacTiter-Glo ATP luminescence viability of purified stage V gametocytes in 384-well plates, per cent inhibition versus DMSO
Conditions: 48 h, 5 µM, inhibitor

Row | Structure (SMILES) | % Inhibition [%] | % Inhibition (% Inhibition) [%]
1 | CCN(CC)CCOC(=O)c1ccc(NC(=O)c2cc(-c3ccc(C)cc3)nc3ccccc23)cc1 [TCMDC-124019] | 1.245 | –
2 | O=C(C=Cc1ccc(F)c(Br)c1)NC1CCC(CN2CCC(c3c[nH]c4ccccc34)CC2)CC1 (centres unmarked) [TCMDC-139919] | – | -60.64
3 | COc1cc(OCCCN(C)Cc2ccc(OC)c(OC)c2)ccc1NC(=O)c1cccc2c(=O)c3cccc(F)c3[nH]c12 [TCMDC-131853] | 16.5 | –
4 | O=C(Nc1ccc(-c2nc3ccccc3[nH]2)cc1)c1ccc(Cl)c([N+](=O)[O-])c1 [TCMDC-125730] | 2.294 | –
5 | OC(CNCc1ccco1)Cn1c2ccc(Br)cc2c2cc(Br)ccc21 (stereo not drawn) [TCMDC-124071] | 6.388 | –
6 | CC(=O)N[C@H](C(=O)Nc1ccc(-c2ccc(-c3nc4ccc(C(F)(F)F)cc4[nH]3)cc2)cc1)C(C)C [TCMDC-136854] | -3.438 | –
7 | CCc1ccc(C(=O)NC(=O)c2ccccc2O)cc1 [TCMDC-123479] | 19.58 | –
8 | Cc1cccc(-c2ccc3c(c2)CC(NCc2cccc(-n4ccnc4)c2)C3)c1 (stereo not drawn) [TCMDC-134831] | 2.381 | –
9 | Cc1nn(-c2cccc(Cl)c2)c2c1C(C(=O)c1ccc3c(c1)OCO3)CC(=O)N2 (centres unmarked) [TCMDC-124734] | 53.61 | –
10 | CC(=O)Nc1ccc2[nH]cc(C3CCN(CC4CCC(NC(=O)/C=C/c5ccc(Cl)c(Cl)c5)CC4)CC3)c2c1 (centres unmarked) [TCMDC-139852] | – | 29.73
11 | CC(C)CNCc1cccc(-c2ccc(CN(CCCN3CCN(C)CC3)C(=O)/C=C/c3ccccc3)cc2)c1 [TCMDC-140545] | 109.3 | –
12 | Cc1cc(C(=O)CN2C(=O)NC(C)(c3ccc4ccccc4c3)C2=O)c(C)n1Cc1ccco1 (stereo not drawn) [TCMDC-125044] | -21.37 | –
13 | CC(CN(C)C)Oc1ccc2[nH]c(-c3cccc(OCc4ccccc4)c3)nc2c1C#N (stereo not drawn) [TCMDC-133767] | 6.337 | –
14 | NC(=O)c1ccsc1NC(=O)CNC(c1ccc(F)cc1)c1cccs1 (stereo not drawn) [TCMDC-125036] | 5.053 | –
15 | Cc1ccc(C)c(NC(=O)CC2C(=O)N(c3ccccc3)C(=S)N2Cc2ccco2)c1 (stereo not drawn) [TCMDC-124000] | 88.68 | –
16 | O=C(/C=C/c1ccc([N+](=O)[O-])cc1)NC1CCC(CN2CCC(c3c[nH]c4ccccc34)CC2)CC1 (centres unmarked) [TCMDC-139934] | – | 72.83
17 | CCC1=C(C[C@H]2NCCc3cc(OC)c(OC)cc32)C[C@H]2c3cc(OC)c(OC)cc3CCN2C1 [TCMDC-131825] | 95.62 | –
18 | Nc1c2ccccc2nc2ccc(-c3ccccc3)cc12 [TCMDC-132030] | 118.4 | –
19 | CS(=O)(=O)CCNCc1ccc(-c2ccc3c(Nc4ccc(Oc5ccccn5)cc4)ccnc3c2)o1 [TCMDC-138444] | 5.347 | –
20 | COc1ccc2nc(SC(C)C(=O)c3c[nH]c4ccccc34)[nH]c2c1 (centres unmarked) [TCMDC-125034] | 61.61 | –
21 | Cn1cncc1C(=O)Nc1cccc(-c2ccc(-c3nc4cc(F)ccc4[nH]3)s2)c1 [TCMDC-137066] | 61.93 | –
22 | CN1CCOc2ccc(Nc3nnc(-c4cccc(-c5cccnc5)c4)o3)cc2C1 [TCMDC-134278] | -13.91 | –
23 | O=C(/C=C/c1ccc(Cl)cc1)NC1CCC(CN2CCC(c3c[nH]c4ccccc34)CC2)CC1 (centres unmarked) [TCMDC-139716] | – | 101.2
24 | N#Cc1cccc(COC(=O)C2=C(COc3ccccc3Cl)NC(=O)NC2c2c[nH]c3cnccc23)c1 (centres unmarked) [TCMDC-136331] | 5.465 | –
25 | N#Cc1c(Cl)cccc1Oc1ccc(S(=O)(=O)NC2CCC(CN3CCC(c4c[nH]c5ccccc45)CC3)CC2)cc1 (centres unmarked) [TCMDC-140167] | – | 10.9

Row | Structure (SMILES) | % Inhibition [%] | % Inhibition (% Inhibition) [%]
26 | CC(=O)Nc1ccc2[nH]cc(C3CCN(CC4CCC(NC(=O)/C=C/c5ccc(Cl)c(Cl)c5)CC4)CC3)c2c1 (centres unmarked) [TCMDC-139851] | – | 9.174
27 | CCCNCc1ccc(-c2ccc(CN(CCOC)C(=O)c3cscn3)cc2)nc1 [TCMDC-141525] | 101.5 | –
28 | O=[N+]([O-])c1cccc(C=NNc2nc(Nc3ccccc3)nc(Nc3ccccc3)n2)c1 [TCMDC-125797] | 40.05 | –
29 | CCCCCCN1CCN(Cc2cccc(NC(=O)c3cc4ccccc4o3)c2)CC1 [TCMDC-134620] | -12.01 | –
30 | CCC(C)NS(=O)(=O)c1ccc2nc(Nc3ccc(C)cc3)n(C3CCCCC3C)c2c1 (centres unmarked) [TCMDC-136231] | -48.39 | –
31 | O=C(/C=C/c1ccc(Cl)cc1)NC1CCC(CN2CCC(c3c[nH]c4ccccc34)CC2)CC1 (centres unmarked) [TCMDC-139701] | – | 108.5
32 | O=C(NCCCCN1CCC2c3cccc(O)c3CCC21)c1ccc(-c2ccccc2)cc1 (centres unmarked) [TCMDC-139086] | 3.232 | –
33 | CC(Nc1ccnc2cc(Cl)ccc12)c1ccc(S(N)(=O)=O)cc1 (stereo not drawn) [TCMDC-125107] | 16.92 | –
34 | O=C1NC(C(=O)Nc2ccccc2)C(c2ccccc2)S1 (stereo not drawn) [TCMDC-131740] | 2.02 | –
35 | Cc1ccc(-n2c(C)cc(C(=O)CN3C(=O)NC(Cc4ccccc4)C3=O)c2C)cc1 (centres unmarked) [TCMDC-123563] | -21.41 | –
36 | COc1ccc(-c2ccc(CNC3Cc4ccccc4C3)cc2)cc1S(=O)(=O)NCCN1CCCC1 [TCMDC-132472] | 95.39 | –
37 | Cc1cccc2[nH]c(-c3ccc(-c4cccc(NC(=O)Nc5ccc6c(c5)OCO6)c4)cc3)nc12 [TCMDC-133166] | -1.928 | –
38 | CCOc1cc(NCCCNc2ncc([N+](=O)[O-])cc2C)nc2ccccc12 [TCMDC-139265] | -18.92 | –
39 | O=C(C=Cc1ccc(F)c(Br)c1)NC1CCC(CN2CCC(c3c[nH]c4ccccc34)CC2)CC1 (centres unmarked) [TCMDC-139908] | – | 99.67
40 | CCCc1cc(=O)[nH]c(-n2nc(C)cc2NC(=O)CC(c2ccccc2)c2ccccc2)n1 [TCMDC-124940] | 43.65 | –
41 | N#Cc1ccc(N2CCN(Cc3ccc(-c4ccc(-c5nc6cc(C(F)(F)F)ccc6[nH]5)s4)cc3)CC2)nc1.O=C(O)C(F)(F)F [TCMDC-133110] | -11.35 | –
42 | Cc1cc(NCCC(=O)Nc2ccccc2)nc(NCCc2cccs2)n1 [TCMDC-134872] | 26.35 | –
43 | O=C(/C=C/c1ccc([N+](=O)[O-])cc1)NC1CCC(CN2CCC(c3c[nH]c4ccccc34)CC2)CC1 (centres unmarked) [TCMDC-139950] | – | 23.65
44 | CN1CCC(Oc2ccc(CN3CC[C@H](NC(=O)c4ccc(Cl)c(Cl)c4)C3)c3ccccc23)C1 (stereo partly drawn) [TCMDC-140271] | 51.75 | –
45 | O=C(NC1CCCc2ccccc21)C1CCCN(C(=O)c2ccc(O)c(-c3ccc(Cl)c(Cl)c3)c2)C1 (centres unmarked) [TCMDC-140890] | 19.76 | –
46 | CN(c1cc(NC(=O)c2ccc(F)cc2)ccn1)C1CCN(Cc2cccc(O)c2)CC1 [TCMDC-134966] | -19 | –
47 | O=C(CC1CCCCC1)NCC(NCCCNc1cc(=O)c2ccccc2[nH]1)c1cc(Br)cc(Br)c1 (centres unmarked) [TCMDC-140315] | -37.31 | –
48 | CCOc1cc(C)ccc1C1CCN(CCCCNC(=O)c2coc(-c3ccc(Cl)cc3)c2)CC1 [TCMDC-138530] | -52.9 | –
49 | O=C(/C=C/c1ccc(Cl)c(Cl)c1)NCCCCCN1[C@@H]2CC[C@H]1CC(c1c[nH]c3ccc(O)cc13)C2 (some centres unmarked) [TCMDC-139295] | – | 11.46
50 | COc1cc(CNC[C@@H](O)[C@H](Cc2ccccc2)NC(=O)c2cc(C3CCCC3)cc(N3CCCC3=O)c2)cc(OC)c1 [TCMDC-134558] | -9.273 | –
